# From PubChem BioAssay
# ADAM10 inh – ADAM10 inhibition, QFRET primary screen | recombinant ADAM10, EDANS/DABCYL FRET peptide cleavage, 3 h | inhibition, % at 7 µM | actives 0.62% (n = 370,000) | AID 720582;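 active means inhibition above a per-campaign cutoff equal to the mean of compounds falling between control-based bounds plus 3 SD, cut at about 20% in these data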
# DSG3 Ab inh – blocks pemphigus antibody binding to human desmoglein-3. P32926. DSG3-coupled beads, scFv-anti-DSG3-GFP binding, flow cytometry; hits give low values. binding (percent of control), % at 10 µM. actives 0.48% (n = 310,000);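 active means binding more than 3 SD below its plate's average and above zero; inconclusive means below that plate limit but binding exactly zero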;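 further: hits lower antibody fragment binding to DSG3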
# MPTP block – blocks calcium-induced mitochondrial swelling | inhibition, % at 10 µM | actives 1.4% (n = 360,000) | isolated mouse mitochondria, Ca2+ swelling absorbance, 30 min;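 active means inhibition of 50% or more, scaled per plate between neutral and stimulator controls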
# ADAM17 inh – inhibitors of human ADAM17; recombinant ADAM17, EDANS/DABCYL FRET peptide cleavage; P78536; inhibition, % at 6.95 µM; actives 0.83% (n = 370,000);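 active means inhibition above the mean of compounds lying between control limits plus 3 SD, set per campaign, cut at about 8.5% in these data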
# proKLK7 act – activators of human kallikrein-7 zymogen | P49862 | actives 0.9% (n = 370,000) | activation, % at 7 µM | purified proKLK7, EDANS-DABCYL substrate fluorescence; 100% is mature enzyme control, 0% vehicle;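 active means activation above the mean of all tested compounds plus 3 SD, computed per campaign excluding outliers beyond control limits, cut at about 13% in these data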
# Target sequence (P49862 whole entry, looked up): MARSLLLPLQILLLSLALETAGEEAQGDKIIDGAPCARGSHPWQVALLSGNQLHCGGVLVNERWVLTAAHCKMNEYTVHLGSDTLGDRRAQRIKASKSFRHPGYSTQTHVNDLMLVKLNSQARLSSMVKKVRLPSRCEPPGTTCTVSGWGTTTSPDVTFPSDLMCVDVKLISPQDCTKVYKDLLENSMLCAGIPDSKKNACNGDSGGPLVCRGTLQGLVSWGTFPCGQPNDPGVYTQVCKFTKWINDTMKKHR
# rCAG binder – binds r(CAG) RNA repeats. r(CAG) RNA repeat, TO-PRO-1 dye displacement fluorescence. inhibition, % at 3 µM. actives 1.3% (n = 370,000). AID 651821;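 active means inhibition above the plate cutoff, the mean of all test compounds on that plate plus 3 SD, cut at about 35% in these data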;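 further: higher means more dye released from RNA so lower well fluorescence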
# ADAM10 confirm – confirmation of inhibitors of human ADAM10. shares compounds with ADAM10 inh. ADAM10 QFRET peptide cleavage, EDANS fluorescence. inhibition, % at 6.95 µM. actives 1% (n = 2,100). AID 743208;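 active means inhibition above about 20% chosen separately for each screening run, limit read from the data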
# ADAM17 counter – inhibits human ADAM17 in ADAM10 exosite counter-screen; inhibition, % at 6.95 µM; ADAM17 QFRET peptide cleavage, EDANS fluorescence; AID 743214; actives 0.5% (n = 2,100); shares compounds with ADAM10 inh;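 active means mean triplicate inhibition above the solvent-only control wells' mean plus 3 SD, cut at about 12% in these data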
# Hits are given with their value; 0 = inactive; ? = inconclusive; - = no result shown; ! = not confirmed by another sample. An excerpt weighted towards active compounds, which were near 4.7% of everything screened.
SMILES,ADAM10 inh,DSG3 Ab inh,MPTP block,ADAM17 inh,proKLK7 act,rCAG binder,ADAM10 confirm,ADAM17 counter
O=C(NCCc1nc2ccccc2[nH]1)/C(=C/c1ccc2c(c1)OCO2)NC(=O)c1ccc(Cl)cc1Cl,22.0,-,0,0,0,0,32.2,0
O=C(N[C@@H](Cc1ccccc1)C(=O)OCc1ccccc1)c1nc[nH]c1C(=O)N1CCc2ccccc2C1,19.8,0,0,9.3,0,0,0,0
O=C(COC(=O)C1CCN(c2ccc(C(F)(F)F)cn2)CC1)Nc1ccc(Cl)cn1,0,0,0,0,0,0,-,-
COC(=O)c1c(NC(=O)c2ccc(N(C)S(=O)(=O)c3ccc(C)cc3)cc2)sc2c1CCCC2,0,0,0,0,0,0,-,-
O=S1(=O)c2c(F)cccc2OC(COc2ccccc2)CN1CCc1ccc(F)cc1 (stereo not given),0,0,0,0,0,0,-,-
O=C(CSc1nc2ccccc2[nH]1)Nc1ccc2c(c1)CCC2,20.2,0,0,0,0,0,0,0
Cc1csc2nc(CN3CCN(CC(=O)N(C)C)CC3)cc(=O)n12,0,0,0,0,0,0,-,-
COc1cc(/C=N/OCC(=O)Nc2ccc(OC(F)F)cc2)ccc1OCc1ccccc1,23.1,0,0,0,0,0,0,0
C[C@@]12C(=O)Nc3ccc(F)cc3C(=O)N1[C@H]1c3ccccc3OC[C@@H]1[C@@H]2c1ccccc1,-,0,0,-,-,-,-,-
CC(=O)c1c(C)nc2sc3c(=N)n(N)cnc3c2c1-c1ccc(Cl)cc1,20.8,0,0,0,0,0,0,0
C[C@@]12C(=O)Nc3cc(F)c(F)cc3C(=O)N1[C@H]1c3ccccc3OC[C@@H]1[C@@H]2c1ccccc1,21.2,0,0,10.1,0,0,0,0
CCOC(=O)c1ccccc1NC(=O)COC(=O)CSCC(=O)Nc1cc(C)on1,0,0,0,0,0,0,-,-
CNc1cncc(-c2ccc(OC)c(OC)c2)n1,0,-,0,0,0,0,-,-
C[C@H](O)[C@@H]1CN2CCc3c([nH]c4c(-c5ccccc5)cccc34)[C@@H]2C[C@@H]1N(C)C(=S)NCCc1ccccc1,0,-,-,0,0,0,-,-
O=C(O)c1ccc(N(Cc2ccccc2)S(=O)(=O)c2ccccc2)cc1,0,0,0,0,0,0,-,-
N#Cc1c(-c2ccccc2)c(-c2ccccc2)n(Cc2ccco2)c1NC(=O)c1cccs1,19.8,0,0,0,0,0,21.0,0
CC(C)Oc1ccc(C(=O)Nc2ccc(N3CCCC3)cc2)cc1,-,0,0,-,-,-,-,-
CC12CCC(=O)C=C1CCC1C2C(O)CC2(C)C1CCC2(O)C(=O)COC(=O)CCC1CCCC1 (stereo not given),-,-,0,-,-,-,-,-
CCOc1ccc(NC(=O)c2ccc3c(=O)n(-c4ccc(OC)cc4OC)c(=S)[nH]c3c2)cc1,23.7,0,0,0,0,0,0,0
CC(C)NC(=O)c1c(CSc2ccc(Cl)cc2)noc1C(=O)NCc1ccccc1,21.6,0,0,0,0,0,0,0
Cc1c(CCOC(=O)c2ccc(Cl)cc2Cl)sc[n+]1CC(=O)c1ccc(Br)cc1,0,-,0,0,0,0,-,-
CSc1nc2cc(Oc3cccc(Cl)c3Cl)c(Cl)cc2[nH]1,20.1,0,0,0,0,0,0,0
CC(C)Oc1cc(F)ccc1-c1cc(C(=O)Nc2cccc(C(F)(F)F)c2)[nH]n1,0,-,0,0,0,0,-,-
COC(=O)C1CCN(C(=O)COC(=O)C2CCN(S(=O)(=O)c3ccc(C)c(C)c3)CC2)CC1,0,0,0,0,0,0,-,-
CC(NC(=O)c1cccs1)C(S)c1ccccc1 (stereo not given),34.5,0,0,14.6,0,0,0,0
SMILES,ADAM10 inh,DSG3 Ab inh,MPTP block,ADAM17 inh,proKLK7 act,rCAG binder,ADAM10 confirm,ADAM17 counter
Cc1ccc(C)c(OCC(=O)Nc2ccc3c(c2)OCO3)c1C,20.5,0,0,0,0,0,0,0
CC(C)N1C(=O)C(=O)N(CC(=O)N(C)c2ccccc2)C1=O,0,0,0,0,0,0,-,-
Oc1ccccc1N=Nc1ccccc1O,0,0,0,0,0,0,-,-
COc1ccc(Cl)cc1NS(=O)(=O)c1ccc(S(=O)(=O)N2CCCC2)cc1,20.0,0,0,0,0,0,0,0
Cc1ccc(NC(=O)C2CCN(c3ncnc4sc(C)c(C)c34)CC2)cc1S(=O)(=O)N(C)C,22.2,0,0,0,0,0,0,0
Clc1ccc(COn2c(-c3ccc(Cl)cc3)nc3ccccc32)cc1,0,0,0,0,0,0,-,-
O=C(C(=Cc1ccc(O)cc1)c1ccccc1)c1ccccc1,29.7,-,0,0,0,0,0,0
Cc1cc(OCc2cc(C(=O)N(C)Cc3nonc3C)no2)cc(C)c1Cl,27.7,-,0,0,0,0,0,0
Oc1ccc(-c2nccc(-c3ccc(Br)cc3)n2)cc1,20.4,0,0,0,0,0,0,0
CC(C)(C)NC(=O)[C@@H]1C[C@@H]2CCCC[C@@H]2CN1C[C@@H](O)[C@H](Cc1ccccc1)NC(=O)[C@H](CC(N)=O)NC(=O)c1ccc2ccccc2n1,26.3!,0,-,0,0,0,0,0
O=C(c1cc2ccccc2cc1O)N1CCN(c2cccc(Cl)c2)CC1,0,0,0,0,0,0,-,-
Cc1cc(C)cc([C@H]2C[C@]34CN(C(=O)OC(C)(C)C)S(=O)(=O)[C@H]3C[C@H]2O4)c1,0,-,-,0,0,0,-,-
C/C(N)=C(/C#N)C(=O)CSc1nnc(Nc2cccc(C)c2C)s1,0,0,0,0,0,0,-,-
CCc1cc(C(=O)N/N=C/c2ccc(O)cc2O)c2ccccc2n1,0,0,0,0,0,0,-,-
O=C(CN1C(=O)c2ccc([N+](=O)[O-])cc2C1=O)NC1CCCCCC1,0,0,0,0,0,0,-,-
O=C(N[C@H](Cc1ccccc1)C(=O)NCc1ccccn1)[C@H]1O[C@@H](n2ccc(=O)[nH]c2=O)[C@H](O)[C@@H]1O,0,-,-,0,0,0,-,-
COc1cc(C(=O)NCC(=O)NCCN2C(=O)S/C(=C\c3ccccc3Cl)C2=O)cc(OC)c1OC,20.5,0,0,0,0,0,0,0
Cc1ccc(C(=O)NNC(=S)NC(=O)c2ccccc2)cc1,23.5,0,0,0,0,0,0,0
O=C(Nc1ccc(NS(=O)(=O)c2ccccc2)cc1)c1ccc(Cl)cc1,0,0,0,0,0,0,-,-
COc1cc(/C=C/C(=O)OCC(=O)Nc2oc(C)c3c(C)n[nH]c(=O)c23)ccc1OC(F)F,0,0,0,0,0,0,-,-
Cc1nn(-c2ccccc2)c(NC(=O)c2cccs2)c(-c2ccccc2)c1=O,0,0,0,0,0,0,-,-
Cc1cccc(-c2noc(Cc3ccc(Cl)cc3)n2)c1,20.3,-,0,0,0,0,0,0
